Test results published in PubChem BioAssay (NCATS).
Inconclusive results are not listed. Entries that show only a call come without a potency. Values without a mark were called inactive. Activity calls are given as the source filed them. Calls come from the whole dose curve; as a rule, active = well fitted curve in the direction sought with a large enough effect; inconclusive = small, poorly fitted or top-dose-only effect, or another doubt; inactive = no such curve, though single readings can be large; an effect the other way counts as inactive or inconclusive.

Tests used:
[1] = molecular target: Rap guanine nucleotide exchange factor 3 (Homo sapiens) (UniProt O95398); assay: Confirmatory qHTS for agonist of cAMP-regulated guanine nucleotide exchange factor 3 (EPAC1) (AID 1645881);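 note: EPAC1 catalysed release of BODIPY-GDP from Rap1B seen as fluorescence loss; nearly all actives have a fitted effect of over 75% in size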
Rap guanine nucleotide exchange factor 3 (Homo sapiens), sequence (O95398 whole entry, looked up): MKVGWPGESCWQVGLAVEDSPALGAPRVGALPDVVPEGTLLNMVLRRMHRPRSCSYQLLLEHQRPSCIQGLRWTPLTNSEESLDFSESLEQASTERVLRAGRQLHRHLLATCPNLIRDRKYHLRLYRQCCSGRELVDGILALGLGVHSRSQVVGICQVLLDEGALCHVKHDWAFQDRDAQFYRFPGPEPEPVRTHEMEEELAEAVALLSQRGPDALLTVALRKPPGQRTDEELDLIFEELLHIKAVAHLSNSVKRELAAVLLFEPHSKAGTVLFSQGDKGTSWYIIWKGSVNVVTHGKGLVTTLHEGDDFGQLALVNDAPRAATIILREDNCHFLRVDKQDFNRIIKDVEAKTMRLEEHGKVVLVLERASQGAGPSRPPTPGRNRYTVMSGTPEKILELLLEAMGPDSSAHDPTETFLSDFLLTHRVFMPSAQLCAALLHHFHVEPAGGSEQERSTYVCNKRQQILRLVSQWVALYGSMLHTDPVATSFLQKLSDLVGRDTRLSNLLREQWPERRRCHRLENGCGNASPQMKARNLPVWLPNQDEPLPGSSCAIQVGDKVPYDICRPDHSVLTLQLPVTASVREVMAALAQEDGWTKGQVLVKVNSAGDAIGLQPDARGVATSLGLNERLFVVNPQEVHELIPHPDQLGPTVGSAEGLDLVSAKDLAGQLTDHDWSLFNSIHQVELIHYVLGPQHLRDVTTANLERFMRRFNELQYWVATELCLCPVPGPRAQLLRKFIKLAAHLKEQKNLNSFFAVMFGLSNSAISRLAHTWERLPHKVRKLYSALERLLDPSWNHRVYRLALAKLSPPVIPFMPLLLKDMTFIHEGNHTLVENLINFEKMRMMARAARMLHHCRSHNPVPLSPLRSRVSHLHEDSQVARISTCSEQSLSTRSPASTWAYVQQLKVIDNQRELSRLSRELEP

[2] = molecular target: Rap guanine nucleotide exchange factor 4 (Homo sapiens) (UniProt Q8WZA2); assay: Confirmatory qHTS for agonist of cAMP-regulated guanine nucleotide exchange factor 4 (EPAC2) (AID 1645884);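 note: nucleotide exchange releases bodipy-GDP from Rap1 and this lowers its fluorescence; nearly all actives have a fitted effect of over 65% in size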
Rap guanine nucleotide exchange factor 4 (Homo sapiens), sequence (Q8WZA2 whole entry, looked up): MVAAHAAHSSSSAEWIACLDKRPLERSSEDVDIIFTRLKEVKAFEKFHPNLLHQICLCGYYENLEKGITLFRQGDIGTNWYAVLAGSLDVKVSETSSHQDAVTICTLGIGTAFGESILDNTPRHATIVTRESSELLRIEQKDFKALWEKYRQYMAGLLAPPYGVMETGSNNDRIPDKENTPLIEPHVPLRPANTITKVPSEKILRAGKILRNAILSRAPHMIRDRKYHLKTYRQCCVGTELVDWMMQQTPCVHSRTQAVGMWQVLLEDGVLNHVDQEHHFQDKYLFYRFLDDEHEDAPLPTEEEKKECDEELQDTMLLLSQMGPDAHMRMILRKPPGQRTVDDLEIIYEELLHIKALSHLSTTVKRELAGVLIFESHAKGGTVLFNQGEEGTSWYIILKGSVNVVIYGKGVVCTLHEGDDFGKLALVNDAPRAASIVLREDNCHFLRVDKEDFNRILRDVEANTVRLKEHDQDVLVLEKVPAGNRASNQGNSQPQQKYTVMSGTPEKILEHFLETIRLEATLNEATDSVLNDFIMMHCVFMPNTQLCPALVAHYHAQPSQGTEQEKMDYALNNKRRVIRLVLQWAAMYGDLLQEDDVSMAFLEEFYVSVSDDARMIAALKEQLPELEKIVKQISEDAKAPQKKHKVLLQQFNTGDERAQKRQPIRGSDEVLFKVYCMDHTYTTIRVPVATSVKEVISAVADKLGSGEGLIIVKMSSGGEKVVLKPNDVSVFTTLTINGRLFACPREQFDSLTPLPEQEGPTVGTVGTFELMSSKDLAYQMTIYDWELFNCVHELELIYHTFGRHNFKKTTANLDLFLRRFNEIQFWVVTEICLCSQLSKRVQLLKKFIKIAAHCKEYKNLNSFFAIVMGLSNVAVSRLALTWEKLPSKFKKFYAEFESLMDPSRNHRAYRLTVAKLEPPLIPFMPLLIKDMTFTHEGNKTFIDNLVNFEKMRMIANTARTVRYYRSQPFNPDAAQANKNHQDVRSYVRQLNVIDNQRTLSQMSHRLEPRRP

[3] = molecular target: Rap guanine nucleotide exchange factor 4 (Homo sapiens) (UniProt Q8WZA2); assay: Confirmatory qHTS for antagonist of cAMP-regulated guanine nucleotide exchange factor 4 (EPAC2) (AID 1645885); note: nearly all actives have a fitted effect of over 25% in size; note: potency is the fitted concentration of half-maximal effect
[4] = molecular target: Rap guanine nucleotide exchange factor 3 (Homo sapiens) (UniProt O95398); assay: Counterscreen qHTS for antagonist of cAMP-regulated guanine nucleotide exchange factor 3 (EPAC1) (AID 1645888);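 note: fluorescence loss as bound BODIPY-GDP is released from Rap1B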
Outline: (§1)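 Rap1B–BODIPY-GDP (250 nM) with 50 uM GDP; compounds pin-transferred to 9.74 nM–152 uM final (activator) or from 7.32 nM upwards (inhibitor). Fluorescence Ex/Em 480/540 nm read at 5 and 30 min, then after adding cAMP or buffer, at room temperature.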

[5] = molecular target: Rap guanine nucleotide exchange factor 3 (Homo sapiens) (UniProt O95398); assay: Counterscreen qHTS for agonist of cAMP-regulated guanine nucleotide exchange factor 3 (EPAC1) (AID 1645889); note: nearly all actives have a fitted effect of over 40% in size
Outline: as §1

Compound	Potency [1]	Potency [2]	Potency [3]	Potency [4]	Potency [5]	activation [2]	activity change, negative = inhibition [4]	activation [5]
COc1cc(Cl)cc(/C=N\NC(=O)c2ccc3c(c2)OCO3)c1O	inactive	inactive	inactive	inactive	inactive			
CCn1c(SCC(=O)Nc2sc3c(c2C(N)=O)CCC(C)C3)nnc1-c1ccco1 (stereo not given)	inactive	inactive	inactive	inactive	inactive			
CC(C)CC1C(=O)N(Cc2cn(Cc3ccco3)nn2)CCS(=O)(=O)N1Cc1ccc(-c2ccccc2)cc1 (stereo not given)	inactive	inactive	19 µM (active)	inactive	inactive			
CCCC(=O)Oc1c(S(=O)(=O)c2ccc(C)cc2)c(C)nn1C(C)(C)C	inactive		inactive			12.6% [at 17.1 µM, percent relative to cAMP agonist control]	-10.7% [at 30.8 µM]	5.13% [at 30.8 µM]
CC1(NC(=O)CCc2nc3sc4c(c3c(=O)[nH]2)CCCC4)CCS(=O)(=O)C1 (stereo not given)	inactive		inactive			0.392% [at 17.1 µM, percent relative to cAMP agonist control]	-17% [at 30.8 µM]	8.58% [at 30.8 µM]
Cn1c(/N=C/c2c(O)ccc3ccccc23)nc2ccccc21	inactive	inactive	inactive	inactive	inactive			
Cc1ccc(S(=O)(=O)N/N=C/c2cc(Br)ccc2O)cc1	inactive	inactive	inactive	inactive	inactive			
COc1cc(O)c(C(CC(=O)N2CCCC(C)C2)c2ccc3c(c2)OCO3)c(OC)c1 (stereo not given)	inactive		inactive			-10.6% [at 17.1 µM, percent relative to cAMP agonist control]	-20% [at 30.8 µM]	13.2% [at 30.8 µM]
CCOC(=O)c1c(C)oc2nc(C)nc(N(CC(C)C)CC(C)C)c12	inactive	inactive	inactive	inactive	inactive			
O=C(Nc1c2c(nc3ccccc13)CCCC2)c1ccccc1F	inactive		inactive			-3.93% [at 17.1 µM, percent relative to cAMP agonist control]	-18.6% [at 30.8 µM]	12.9% [at 30.8 µM]
CN(CC(=O)Nc1ccc(Cl)c(C(F)(F)F)c1)C(=O)Cc1c[nH]c2ccccc12	inactive		inactive			5.51% [at 17.1 µM, percent relative to cAMP agonist control]	-15.4% [at 30.8 µM]	36.2% [at 30.8 µM]
C=CCc1ccccc1OCc1nc2ccccc2n1CC	inactive	inactive	inactive	inactive	inactive			
CCC1(c2ccccc2)SCC(c2ccccc2)=NC1=O (stereo not given)	inactive	inactive	inactive	inactive	inactive			
Cc1ccc(C(=O)Cc2ccccc2)c(O)c1	inactive		inactive			0.272% [at 17.1 µM, percent relative to cAMP agonist control]	-3.71% [at 30.8 µM]	23.4% [at 30.8 µM]
CCC(=O)N(CCC(c1ccccc1)c1ccc2c(c1)OCO2)Cc1ccc(OC(C)C)cc1 (stereo not given)	inactive	inactive	inactive	inactive	inactive			
O=C(O)C(Cc1c[nH]c2ccccc12)NS(=O)(=O)c1ccc(Cl)c(C(F)(F)F)c1 (stereo not given)	inactive		inactive			-2.68% [at 17.1 µM, percent relative to cAMP agonist control]	-4.37% [at 30.8 µM]	21.8% [at 30.8 µM]
CSc1ccccc1NC(=O)CN1c2ccccc2CC1C (stereo not given)	inactive		inactive			8.71% [at 17.1 µM, percent relative to cAMP agonist control]	-0.569% [at 30.8 µM]	44.6% [at 30.8 µM]
Cc1c([N+](=O)[O-])cnc(Sc2ccccc2)c1[N+](=O)[O-]	inactive	inactive	inactive	inactive	inactive			
C[C@H](c1ccccc1)N1C[C@H](COCc2ccccc2)Oc2cc(N3CC[C@@H](O)C3)ccc2S1(=O)=O	inactive		inactive			10.3% [at 17.1 µM, percent relative to cAMP agonist control]	-15.5% [at 30.8 µM]	20% [at 30.8 µM]
OC(c1ccc(F)c(F)c1)c1nc(-c2csc3ccccc23)cs1 (stereo not given)	inactive		inactive			3.04% [at 17.1 µM, percent relative to cAMP agonist control]	-0.286% [at 30.8 µM]	2.58% [at 30.8 µM]
CC(C)c1ccc(S(=O)(=O)Nc2ccc3c(c2)OCO3)cc1	inactive	inactive	inactive	inactive	inactive			
CCCCC(CC)C(=O)Nc1ccc(Nc2ccccc2)cc1 (stereo not given)	inactive	inactive	inactive	inactive	inactive			
